# Screening data from PubChem BioAssay.
# Rows were chosen to be rich in hits. Some 3.4% of all compounds tested hit in one or more screens of this group.
# Luciferase inh: firefly luciferase inhibition | P08659 | purified firefly luciferase, luminescence, 8 min | Potency, µM (series often up to 57.1 µM), without a hit: at the top dose activity change, negative = inhibition, usual class: inhibitors | 2.2% of 72,000 active | AID 411; active = well fitted inhibition curve with a large enough effect; inconclusive = small, poorly fitted or top-dose-only effect; note: % is set by controls: 0 for no effect and ±100 for the full control effect; nearly all actives have a fitted effect of over 40% in size
#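 Substrate buffer containing 10 uM ATP (pH 7.2 imidazole, Mg2+, KCl, detergent, BSA) is dispensed, compound pinned in, then luciferase/luciferin detector mix added. After 8 min at ambient temperature, light output is measured.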
# GBA activity: human lysosomal glucosylceramidase modulation; P04062; purified enzyme, resorufin glucoside fluorescence (screen aimed at inhibitors), 20 min; Potency, µM; 1.1% of 48,000 active; in the data active = potency below about 15 µM; inconclusive = mostly about 16 µM to 33 µM;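 note: the screen sought inhibitors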
# Target sequence (P04062 whole entry, looked up): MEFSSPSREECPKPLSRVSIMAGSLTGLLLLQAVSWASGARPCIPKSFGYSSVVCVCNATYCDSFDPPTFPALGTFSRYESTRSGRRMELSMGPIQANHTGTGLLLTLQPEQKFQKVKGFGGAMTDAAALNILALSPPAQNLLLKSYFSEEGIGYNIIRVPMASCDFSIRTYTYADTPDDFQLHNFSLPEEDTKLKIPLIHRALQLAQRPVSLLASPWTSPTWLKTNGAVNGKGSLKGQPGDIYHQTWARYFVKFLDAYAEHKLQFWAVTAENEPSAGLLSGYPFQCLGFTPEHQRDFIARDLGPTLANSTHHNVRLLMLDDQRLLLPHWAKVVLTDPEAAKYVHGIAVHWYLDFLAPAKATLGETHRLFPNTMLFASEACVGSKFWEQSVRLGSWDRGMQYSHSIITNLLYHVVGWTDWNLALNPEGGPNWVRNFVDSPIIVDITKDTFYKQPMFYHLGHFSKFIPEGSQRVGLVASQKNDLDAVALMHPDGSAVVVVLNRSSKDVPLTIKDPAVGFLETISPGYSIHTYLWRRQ
#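 Wild-type enzyme at 0.2 nM final in 50mM citric acid/KH2PO4, 10mM sodium taurocholate, 0.01% tween-20, pH 5.9, with resorufin beta-D-glucopyranoside at 30 uM final. Compounds titrated, 20 min at RT, red fluorescence read; AC50 from titration.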
# PK Bst: modulators of Bacillus stearothermophilus pyruvate kinase; purified pyruvate kinase, luminescence ATP production; ribose 5-phosphate activator present at AC10; Potency, µM; 1.2% of 51,000 active; in the data active = potency below about 11 µM; inconclusive = mostly about 12 µM to 25 µM;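 the screen sought inhibitors and activators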;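 note: scaled between full activation by ribose 5 phosphate and full inhibition by luteolin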
# * = called active by the depositor; i = inactive; ? = inconclusive; . = not tested or not shown; [ ] = remark or other dose. Potency is the fitted concentration of half-maximal effect.
SMILES,Luciferase inh,GBA activity,PK Bst
Cc1ccccc1-c1nc(-n2ccnc2)c2ccccc2n1,0.2%[2.29 µM],.,.
Cc1cc(C(=O)Nc2cnn(Cc3ccc(Cl)cc3Cl)c2)no1,-2.4%,i,9.19*
N#CC1=C(SCC(=O)NC23CC4CC(CC(C4)C2)C3)NC(=O)C(C#N)C12CCCCC2 (configuration not stated),-0.7%,6.16*,>57
Cc1ccc(OCC(=O)Nc2cccc(O)c2)cc1C,15.8µM*,?,.
Cc1ccc(C(=O)Cn2c(NCCO)nc3ccccc32)cc1,-1.2%,14.2*,>57
Clc1ccccc1-c1nccc(NCc2ccccc2)n1,1.6%[2.29 µM],.,.
Cc1cccc(-n2ncc3c(NC(C)C)ncnc32)c1,12.6µM*,.,.
CC1(C)CCC[C@@]2(C)[C@@H]1CC[C@]1(C)OC(=O)C[C@@H]21,0.1%[11.4 µM],.,.
Cc1ccc(C(=O)Nc2nc3ccc(S(C)(=O)=O)cc3s2)s1,3.16µM*,>76.9,i
c1ccc2nc3c(nc2c1)[nH]c1ccccc13,15.8µM*,>76.9,4.15*
Cc1ccc(SC(C)c2nc(-c3cccnc3)no2)cc1 (configuration not stated),1.2%,>76.9,>57
O=C(Nc1ccccc1)N1CCC(c2ccccc2)C1 (configuration not stated),15.8µM*,>76.9,.
CO[C@H]1COC(=O)[C@@H](C)COC(=O)[C@H](C)NC(=O)C/C=C\[C@H]1C,0.2%[11.4 µM],.,.
COc1ccc(-c2coc3cc(O)ccc3c2=O)cc1,-13.9%[11.4 µM],.,.
CNc1ccccc1-c1nc2ccccc2n(C)c1=O,1.0%[25.5 µM],.,>25.6
CCNC(=O)N1C(=O)C2(OCCO2)c2ccccc21,-0.4%,>76.9,>57
Cc1cc(C(=O)COC(=O)CN(C)S(=O)(=O)c2ccc(Cl)cc2)c(C)n1CC1CCCO1 (configuration not stated),-12.9%,>76.9,>57
COc1ccc(-c2nc3cnc(Nc4cccc(OC)c4)nc3n(C[C@H]3CCCO3)c2=O)cc1,-1.9%[11.4 µM],.,.
Cc1ccc(NC(=O)C2CC=CCC2C(=O)N2CCCCC2)cc1 (configuration not stated),0.8%,>76.9,>57
COCCn1c(=O)c(-c2cccs2)nc2cnc(Oc3cccc(Cl)c3)nc21,0.7%[11.4 µM],.,.
Cc1nc(-c2coc3cc(OCC(=O)O)ccc3c2=O)cs1,3.98µM*,.,9.65*
Cc1ccc(N=Nc2c(O)c(S(=O)(=O)O)cc3cc(S(=O)(=O)O)ccc23)c(C)c1,-17.9%[11.4 µM],.,.
CCCn1c(=N)n(CC(O)c2ccco2)c2ccccc21 (configuration not stated),1.2%,>76.9,>57
CN(N=O)C(=O)N[C@H]1C(O)OC(CO)[C@@H](O)[C@H]1O (some centres not stated),2.3%,.,.
COc1ccc2nc(NC(=O)CN3CCN(C)CC3)sc2c1,-6.6%,>76.9,>57
SMILES,Luciferase inh,GBA activity,PK Bst
CCCCOC(=O)Nc1ccc(C(=O)OCCC)cc1,-4.1%,.,.
Nc1nc2c(c(=O)[nH]1)N[C@H](CCNc1ccc(C(=O)O)cc1)CN2,1.5%[11.4 µM],.,.
CCCCOC(=O)CSc1nc(N)c(C#N)c(-c2ccc(OCC)cc2)c1C#N,0.2%,>76.9,>57
CCOc1ccccc1C1NC(=O)NC(C)=C1C(=O)OC1CCCC1C (configuration not stated),-4.4%,i,>57
O=C(c1cc2ccccc2o1)c1cccs1,?,>76.9,?
ClC(=Nc1cccc2ccccc12)N(c1ccccc1)c1ccccc1,1.4%[11.4 µM],.,.
O=C(N/N=C\c1ccc2c(c1)CCC2)c1ccccc1O,3.16µM*,.,.
O=C(Nc1cccc(O)c1)c1ccc(Br)cc1,-26.5%,>76.9,.
CCCN(CCC)c1ncnc2c1cnn2-c1ccc(OC)cc1,15.8µM*,>76.9,?
CCNc1ncc2nc(CCc3ccccc3)c(=O)n(C)c2n1,-11.9%[11.4 µM],.,.
Cc1nn(-c2ccccc2)c(C)c1C(=O)Nc1nnc(-c2ccco2)o1,2.0%,>76.9,>57
COCCCNC(=O)CCC(=O)Nc1ccc2nc(N3CCOCC3)cc(C)c2c1,-16.6%,6.8*,>57
CC(=Nc1ccc(O)cc1)c1sc2ccccc2c1O,7.94µM*,>76.9,?
COc1cc(OC)cc(-c2nc(-c3ccccc3OC)no2)c1,-7.5%,?,>57
C#CCCCO/N=C1/C[C@@H](O)[C@@H](O)[C@@H]2[C@@H]3C(=O)N(Cc4ccc5c(c4)OCO5)C(=O)[C@H]3CC[C@H]12,0.2%[11.4 µM],.,.
COc1cccc(Nc2ncc3nc(C)c(=O)n(CCC#N)c3n2)c1,-0.5%[11.4 µM],.,.
COC(=O)c1ccc(-c2nc3ccccc3o2)cc1,-5.6%,>76.9,.
O=C(Nc1ccc2c(c1)OCCO2)c1c(F)cccc1F,12.6µM*,>76.9,.
COc1ccc(N(CC(=O)Nc2ccc3c(c2)OCCO3)S(=O)(=O)c2c(C)noc2C)cc1,-0.4%,11.9*,>57
COc1ccc(-c2ccc(-c3noc(-c4ccc(OC)c(OC)c4)n3)c(OC)n2)cc1,1.5%,>76.9,>57
COc1ccc(-c2ccc(-c3noc(-c4ccccc4OC)n3)c(OC)n2)cc1,-2.2%,11.6*,>57
Cc1cc(C)n(-c2ccc(C(=O)NCc3ccc4c(c3)OCO4)cc2)n1,-29.6%,>76.9,>57
Nc1ccc(CCc2nc3ccccc3o2)cc1,25.1µM*,>76.9,i
CCc1ccc(OC(=O)c2ccn(CC)n2)cc1,12.6µM*,>76.9,?
Cc1nn(-c2ccccc2)c(Cl)c1C1C(C#N)=C(N)OC2=C1C(=O)CCC2 (configuration not stated),-0.5%,i,>57
SMILES,Luciferase inh,GBA activity,PK Bst
COc1cc(C)cc(OC)c1/C=C\C(=O)O,2.9%[11.4 µM],.,.
Nc1c(O)cccc1C(=O)C[C@@H](N)C(=O)O,1.6%[25.5 µM],.,.
Cc1c(C(=O)OC2CCCCC2)[nH]c2c1C(=O)CC(C)(C)C2,0.6%,>76.9,>57
COc1ccccc1N1CCN(S(=O)(=O)c2ccccc2)CC1,-0.4%,>76.9,?
O=S(=O)(Nc1cc(Cl)ccc1N1CCCCC1)c1cccs1,1.0%,15.4*,>57
CON(C)C(=O)c1nnc2c(n1)[nH]c1ccccc12,-4.8%[11.4 µM],.,.
CCNc1ncc2ncc(=O)n(CCOC)c2n1,0.1%[11.4 µM],.,.
CCCC(=O)Nc1nc2ccc(OC)cc2s1,12.6µM*,.,.
CN(C)CCCN1c2ccccc2Sc2cnccc21,1.7%[11.4 µM],.,.
CCc1ccc(C(=O)COC(=O)CNC(=O)c2ccco2)cc1,-6.2%,.,.
C[N+](C)(C)CCCSc1nc2ccccc2[nH]1,1.7%[11.4 µM],.,.
COc1nc(-c2ccc(C)cc2)ccc1-c1noc(-c2cccnc2)n1,2.3%,12.2*,>57
O=c1c(-c2cc(F)cc(F)c2)nc2cnc(Nc3ccccc3)nc2n1C[C@H]1CCCO1,-0.8%[11.4 µM],.,.
CCOC(=O)C1=C(C)NC(=S)NC1c1cccc(O)c1 (configuration not stated),-4.0%,.,.
Cc1ccc(-c2nc3cc(N)ccc3o2)cc1,2.51µM*,.,.
O=C(CCn1cnc2ccccc2c1=O)Nc1ccc2c(c1)OCCO2,-2.0%,.,>57
O=c1c(-c2cccs2)nc2cnc(N3CCOCC3)nc2n1Cc1cccs1,0.8%[11.4 µM],.,.
CC(=O)/C=C(\C)Nc1ccc(-c2cnc(-c3ccccc3)o2)cc1,10µM*,.,.
N/C(=N\O)c1cn([C@@H]2O[C@@H](CO)[C@H](O)[C@@H]2O)c2ncnc(NO)c12,3.8%[11.4 µM],.,.
Nc1nc(CN2CCN(c3ccc(F)cc3)CC2)nc(N2CCCc3ccccc32)n1,2.6%,10.4*,>57
C[C@@H]1CC[C@H]2C(=O)NC[C@@H](O)CN2[C@@H]1c1ccc(Br)cc1,1.0%[11.4 µM],.,.
